Reference: PubChem BioAssay (NCI)
About 83,000 compounds went through this panel and 20% of them were active in at least one assay; those are over-represented in the sample as a whole.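 How to read the values: 0–100, growth inhibition (40 = 60% inhibited); 0, no net growth; -100 to 0, cell death (-40 = 40% of starting cells died; -100 = all dead).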 A number with no mark means an inactive call. Calls of active or inactive are those of the source.

tested on: BT-549 breast; assay: NCI-60 one-dose screen, 48 h (100 = growth as untreated, 0 = no growth, -100 = all killed); settings: 10 µM unless noted
Experimental: Growth inhibition of the BT-549 human tumor cell line is measured as a screen for anti-cancer activity. Cells are grown in 96 well plates and exposed to the test compound for 48 hours. Compounds are tested at a single concentration, which is 10^-5 M for most compounds. The reported endpoint is percent growth (GI% or GIPRCNT), where numbers from 0 - 100% represent growth inhibition, and numbers from -100% - 0 represent cell death. For example, a value of 40 represents 60% growth inhibition. A value of 0 means no net growth occurred over the course of the experiment. A value of -40 indicates 40% of cells at the beginning of the experiment died by the end of the experiment. A value of -100 means all cells are dead at the end of the experiment.
NCI-60 Human Tumor Cell Lines Screen was performed using the standard one-dose NCI protocol, which is described in more detail at https://dtp.cancer.gov/discovery_development/nci-60/default.htm.
Compounds with GIPRCNT values below 10 were considered active. Activity score was based on GIPRCNT using the following formula: […]
Score is 0 for GIPRCNT values of 100 or above, 50 for GIPRCNT values of 0, and 100 for GIPRCNT values of -100.

Structure (SMILES) | growth
Nc1ncnc2c1c(-c1ccc(Oc3ccccc3)cc1)nn2C[C@@H]1SSC[C@H]1O | 57.9%
CCn1cc(C(=O)O)c(=O)c2cc(F)c(N3CCN(CC(=O)Nc4ccc(C(C)=O)cc4)CC3)cc21 | 109%
CCc1cccc(-c2ccccc2)c1 | 97.1%
O=c1c2ccccc2[nH]n1Cc1ccc2c(c1)OCO2 | 107%
C[C@@H]1CC2C3C[C@H](F)C4=CC(=O)C=C[C@]4(C)[C@@]3(F)[C@@H](O)C[C@]2(C)[C@@]1(O)C(=O)CO (stereo not given in full) | 81.2%
Cn1c2ccccc2c2ssc(=S)c21 | 110%
COc1ccccc1C(OC(C)=O)OC(C)=O | 102%
COc1ccc(C(=O)NC(=O)Nc2ccc3c(c2)NC(=O)/C3=C\c2[nH]c(C)c(CCC(=O)O)c2C)c(F)c1 | 11.2%
Cc1c(NC(=O)c2sc3nc4c(cc3c2N)CN(Cc2ccccc2)CC4)cccc1C(F)(F)F | 49.2%
CS(=O)(=O)Nc1cccc(-c2ccc3ncnc(Nc4ccc(F)c(Cl)c4)c3c2)c1 | 35.4%
OC[C@@H](O)C(O[C@@H]1O[C@H](CO)[C@H](O)[C@H](O)[C@H]1O)[C@H](O)[C@@H](O)CO (stereo not given in full) | 107%
COc1ccc(Cl)cc1NC(=O)c1cc2c(n1C)-c1nc(NC(=O)C(C)C)sc1CC2 | 53%
O=C(CNc1cccnc1)Nc1ccc(C(=O)/C=C/c2ccc(Cl)cc2)cc1 | 89.7%
CC(=O)Nc1ccc(OC(=O)c2ccccc2O)cc1 | 113%
Cc1ccc[n+](CC(=O)c2cccc3ccccc23)c1 | 93.8%
Fc1ccc(/C=N/n2c(-c3cc(Cl)cc(Cl)c3Cl)nn(CNc3ccc(Cl)nn3)c2=S)cc1 | 114%
NS(=O)(=O)c1ccc(CCN2C(=O)/C(=C\c3ccc(Cl)cc3)C=C2c2ccc(Oc3ccccc3)cc2)cc1 | 92.2%
Cc1[nH]c2ccc(F)cc2c1CCNC(=O)C1CCN(C(=O)c2ccc(-c3ccccc3)cc2)CC1 | 40.8%
Cc1[nH]n(C(=O)c2ccncc2)c(=O)c1N=Nc1ccc(S(=O)(=O)Nc2ccncn2)cc1 | 127%
CCOc1cccc(Nc2nc(N)nc3[nH]c4ccc(O)cc4c23)c1 | 68.8%

Structure (SMILES) | growth
O=C(Nc1ccc(-n2cc(-c3ccncc3)c(-c3ccc(O)c(Cl)c3)n2)cc1)c1ccc(Cl)c(C(F)(F)F)c1 | 14.9%
COc1ccc(-c2cc(-c3nnc(SC/C(=N\O)c4ccccc4)n3-c3ccccc3)c3ccccc3n2)cc1 | 108%
COc1cc(NC(=O)c2cc(OC)c3ccn(C)c3c2)cc2c1C[C@]1(C)CC[C@@H](O)C(C)(C)[C@H]1O2 | 36.9%
COC(=O)c1oc2c(C(C)=O)c(OCCN3CCCCC3)ccc2c1C | 130%
CN1CCN(Cn2nc(-c3cc(Cl)cc(Cl)c3Cl)n(/N=C/c3ccc(Cl)cc3)c2=S)CC1 | 102%
O=C(Cn1c2ccccc2c2ccncc21)N/N=C/c1cc(O)c(O)c(O)c1 | 107%
O=C(Nc1ccc(-n2ccc3c(NC(=O)c4ccccc4)nccc32)cc1)c1cccc(C(F)(F)F)c1 | 29%
COc1cc(CN(c2ccc(Cl)cc2)C2OC(=O)c3ccccc32)cc(OC)c1OC (stereo not given) | 44.8%
COc1ccc(Cn2cc(COc3ccc4c5ccnc(C)c5n(CCCc5ccccc5)c4c3)nn2)cc1 | 67.5%
CCN(CC)c1ccc(C2CC(c3cc(OC)c(OC)c(OC)c3)=NN2)cc1 (stereo not given) | -2.69% (active)
CCn1c(SCC(=O)c2ccc(Br)cc2)nnc1-c1cc2c([nH]c3ccccc32)c(-c2cccc(O)c2)n1 | 71.9%
COc1ccc2c(c1)nnn1c3ncccc3c(N=O)c21 | -11.7% (active)
COc1cccc(-c2nc3sccn3c2-c2ccnc(NCCNC(=O)c3ccccc3)n2)c1 | 85.1%
COc1cc(/C=C2/Oc3cc4occc4c(OC)c3C2=O)ccc1OCC(=O)Nc1ccncc1 | 93.9%
C=CC(=O)NC(=O)Nc1ccccc1Cl | 75.3%
O=C(N/N=C1\SCC(=O)N1c1ccccc1)c1cc(-c2cc3ccccc3o2)nn1-c1ccccc1 | 101%
Cc1cn(-c2nc3c(c(NCc4ccccc4)n2)COCC3)c2cccc(C(N)=O)c12 | 89% [0.5 µM]
COc1ccc(C[C@H](N)C(=O)N[C@@H]2[C@@H](CO)OC(n3cnc4c(N(C)C)ncnc43)[C@@H]2O)cc1 (stereo not given in full) | -72.1% (active)
CC(=O)O[C@@H]1[C@@H](OC(C)=O)[C@H](OC(C)=O)CO[C@H]1Nc1cccc2ccccc12 | 89.1%
Cc1ccc(-c2cc(-c3nnc(SCC(=O)c4ccccc4)o3)c3ccccc3n2)cc1 | 93.4%
